Most compounds without a hit are left out; they make up all but 0.93% or so of the library.
PLK1 kinase inh: PLK1 (human) kinase inhibition | P53350 | recombinant PLK1 kinase, TR-FRET peptide phosphorylation | inhibition, % at 10 µM | hit rate 0.53% among 97,000;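 active means inhibition of 50% or more in the single-concentration screen; inactive means inhibition below 50%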;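 further: 0% = DMSO max control and 100% = H-89 dihydrochloride min control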
Target sequence (P53350 whole entry, looked up): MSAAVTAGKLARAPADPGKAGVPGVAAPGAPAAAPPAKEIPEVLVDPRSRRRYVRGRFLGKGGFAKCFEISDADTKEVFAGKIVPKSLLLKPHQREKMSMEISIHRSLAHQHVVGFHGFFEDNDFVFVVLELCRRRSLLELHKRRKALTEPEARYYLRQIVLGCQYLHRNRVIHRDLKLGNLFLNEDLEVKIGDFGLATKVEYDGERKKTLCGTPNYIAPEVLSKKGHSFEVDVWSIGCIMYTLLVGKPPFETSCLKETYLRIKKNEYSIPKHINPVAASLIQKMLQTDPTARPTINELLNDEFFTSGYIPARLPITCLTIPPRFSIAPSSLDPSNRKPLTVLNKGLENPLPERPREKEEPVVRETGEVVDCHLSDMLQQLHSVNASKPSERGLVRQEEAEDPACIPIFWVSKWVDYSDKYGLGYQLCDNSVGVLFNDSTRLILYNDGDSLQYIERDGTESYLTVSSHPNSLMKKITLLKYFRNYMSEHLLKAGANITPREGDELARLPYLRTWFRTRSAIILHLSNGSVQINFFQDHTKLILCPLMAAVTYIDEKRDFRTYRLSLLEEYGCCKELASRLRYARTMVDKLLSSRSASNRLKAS
PTPN22 act: activators of human LYP (PTPN22) phosphatase; Q9Y2R2; hit rate 0.11% among 96,000; recombinant LYP, DiFMUP fluorescence; 0 = plate median, 100 = signal doubled; activation, % at 2 µM; AID 697;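 active means activation at 2 µM above a set limit, the mean plus 5 SD, cut at about 37% in these data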
PTPN22 inh 2: inhibitors of human LYP (PTPN22) phosphatase; AID 640; inhibition, % at 2 µM; recombinant LYP catalytic domain, DiFMUP fluorescence; hit rate 0.21% among 96,000;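 active means inhibition at 2 µM at or above a set limit, the screen mean plus 3 SD, cut at about 24% in these data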;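 further: 0% = DMSO with enzyme and 100% = enzyme fully blocked by orthovanadate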
PLK1 PBD inh: blocks phosphopeptide binding to human Plk1 polo box domain; Plk1 PBD phosphopeptide binding, fluorescence polarization; hit rate 0.13% among 97,000; P53350; inhibition, %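 (tested at about 20 µM)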; in the data active means inhibition above about 34%, passing the limit was not always enough
PLK1 confirm: confirmation of human PLK1 kinase inhibitors. shares compounds with PLK1 kinase inh. recombinant PLK1 kinase, TR-FRET peptide phosphorylation. inhibition, % at 10 µM. hit rate 20% among 210. AID 744;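 active means inhibition at or above 50% in each of two repeat confirmation tests; inconclusive means one repeat below 50% inhibition, the other above; inactive means both repeats at or below 50% inhibition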;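 further: 0% = DMSO max control and 100% = H-89 kinase-blocked min control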
Plk1 interf: interferes with the Plk1 assay readout, not true inhibition. inhibition (interference), % at 10 µM. Plk1 TR-FRET assay interference, compound added post-reaction. shares compounds with PLK1 kinase inh. AID 756. 210 tested, under 10 active;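 active means both duplicate runs show 50% or greater inhibition; inconclusive means only one duplicate run shows over 50% inhibition; inactive means both runs show under 50% inhibition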;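 further: 0% = DMSO max control and 100% = H-89 min control inhibited reaction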
PBD redox DR: redox cycling H2O2 generation counter-screen for Plk1 PBD. 120 tested, under 10 active. DTT. shares compounds with PLK1 PBD inh. EC50, µM
PTPN22 act conf: LYP (PTPN22) phosphatase activation confirmation; shares compounds with PTPN22 act; activation, % at 2 µM; Recombinant LYP, DIFMUP fluorescence; zero set by plate's median compound well; 100 tested, under 10 active
Active calls of the source: *; ? = inconclusive. Unless noted, how the calls were made is not given here.

SMILES	PLK1 kinase inh	PTPN22 act	PTPN22 inh 2	PLK1 PBD inh	others
O=C1NC(=O)C(=Cc2cn(CCOc3ccc4c(c3)OCO4)c3ccccc23)C(=O)N1	-7.8	-25.9	25.9*	1.2
CCn1ncc(/C=C2/CC3C4CC=C5CC(O)CCC5(C)C4CCC3(C)C2=O)c1C (configuration not stated)	-10.5	4.7	-4.2	0.2
CC(C)(C)N1Cc2ccccc2C1=N	-1.0	2.8	0.2	-0.2
COC(=O)C1CN(C#N)N(c2ccc(Cl)cc2)C12c1ccccc1-c1ccccc12 (configuration not stated)	-7.9	1.5	-0.9	5.0
CSc1ncc(Cl)c(C(=O)O)n1 (tested in a mixture with another compound)	-10.3	-10.1	9.8	5.6
Cc1ccc(-c2nc(N(C)C3CCN(C)CC3)c3ccccc3n2)cc1	2.0	-1.7	2.2	5.7
COc1ccc(C(=O)N2CCOCC2)cc1S(=O)(=O)N1CCC(C)CC1	-8.9	5.8	-10.5	16.1
CC1CCN(S(=O)(=O)c2ccc(NN=C(C#N)C#N)cc2)CC1	-20.9	-24.2	26.3*	-1.3
CCCNC(=O)c1c(N)n(Cc2ccco2)c2nc3ccccc3nc12	-8.4	10.0	-9.7	-26.3
Cc1nc2c(=O)n(C)c(=O)nc-2n(C)n1	-12.0	-32.9	31.6*	115.6*	PBD redox DR=1.58*
OC1(c2ccccc2F)CC2CCC(C1)N2CCN1CCOCC1 (configuration not stated)	-3.5	10.9	-12.5	-1.4
CCCC1COC(Cn2cncn2)(c2ccc(Cl)cc2Cl)O1 (configuration not stated)	-8.9	-61.1	62.1*	13.4
O=C1C(=O)c2ccccc2-c2ccccc21	3.4	-5.8	6.5	94.5*	PBD redox DR=>50
CC(C)CCC1(CN2CCCC2=O)C(=O)NC(=O)NC1=O	-4.4	38.7*	-35.9	-21.1	PTPN22 act conf=4.7
COc1ccc(Cn2c(N)c(C(=O)NCc3ccco3)c3nc4ccccc4nc32)cc1OC	72.5*	-6.4	4.8	-13.3	PLK1 confirm=71.4*;Plk1 interf=-43.1
CCOC(=O)c1ccc(NC(=O)c2c(O)[nH]c(=O)[nH]c2=O)cc1	9.4	-7.9	6.2	58.8*	PBD redox DR=>50
CCOc1ccc(N=C2SCCCN2C)cc1	-10.8	2.8	-8.7	10.7
CN1/C(=C\C=C\C2=[N+](C)c3ccc4ccccc4c3C2(C)C)C(C)(C)c2ccccc21	85.8*	-30.9	32.6*	-4.5	PLK1 confirm=?;Plk1 interf=11.4
